This passage reports Potency and activation results from PubChem BioAssay AID624171 (National Center for Advancing Translational Sciences (NCATS), 2012).

Hit rate of the full screen: of about 410,000 compounds, about 1,200 (0.29%) were called active. Not shown: some 2% with an inconclusive outcome. The list comes from a sample in which actives are over-represented; it also holds similar structures and randomly drawn compounds. A call without a number means that no potency is given here. Unmarked numbers belong to inactive results. Calls follow the shape of the dose curve; as a rule, active = well fitted activation curve with a large enough effect; inconclusive = small, poorly fitted or top-dose-only effect; inactive = flat fitted curve, though single readings scatter.
Potency is read from the fitted curve at half-maximal effect.

This test is described as follows: qHTS of Nrf2 Activators. Also: nearly all actives have a fitted effect of over 65% in size. The settings on record: AREc32 ARE-luciferase reporter (MCF7-derived line), luminescence, 24 h; series mostly up to 46.1 µM. Summed up:
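Luminescent ARE reporter assay in AREc32_Fluc cells: overnight plating at 37 deg C, 24 hr compound incubation, Steady-Glo added, 30 min RT before reading.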
A general note: Quantitative high-throughput screening tests each substance at several concentrations.
In the case of `CC(=O)c1cccc(NC(=O)c2nc(-c3ccccc3)n(-c3cccc(C)c3)n2)c1`, the Potency result is “inactive”.

On to `COc1ccc(-c2nc3scc(CCNS(=O)(=O)c4cc(F)ccc4OC)n3n2)cc1OC`, for which the Potency entry is “inactive”.

For the compound `CSc1ccccc1NC(=O)CCS(=O)(=O)c1nc(-c2cccs2)cc(C(F)(F)F)n1`, the Potency entry was “inactive”.

For the compound `CCc1ccccc1OCC(=O)Nc1nnc(C2CC2)s1`, the Potency entry is “inactive”.

`COc1ccc(-n2c(C)nc3c(cnn3-c3ccc(F)cc3)c2=O)cc1`: the Potency entry is “inactive”.

Turning to `Cc1csc(NC(=O)C2CCN(S(=O)(=O)c3ccccc3)CC2)n1`, the Potency result was “inactive”.

Turning to `O=[N+]([O-])c1cccc(C=NN=Cc2ccccc2O)c1`, the Potency is 10 µM (active).

Consider `CCOc1ccccc1C(=O)Nc1ccc2c(c1)N(C)C(=O)c1ccccc1S2`, for which the Potency entry is “inactive”.

For `C/C=C/C(=O)Nc1nnc(C(C)C)s1`, the Potency result is “inactive”.

Regarding `CC(C)c1ccc(C2CC(=O)N3CN(C4CCCCC4)CSC3=C2C#N)cc1` (stereo not drawn), the Potency result is “inactive”.

For the compound `Cc1ccc(Cn2c(CCCNC(=O)C3CCCCC3)nc3ccccc32)cc1`, the Potency entry was “inactive”.

For `CCn1nc(NC(=O)c2ccco2)c2cc3ccc(C)cc3nc21`, the Potency entry is “inactive”.

For `COC(=O)c1sccc1NC(=O)c1csc2c1CCCC2`, the Potency is 11.2 µM (active).

Take `CC(C)(C)OC(=O)N1CCC(c2c(C(=O)NCCc3ccsc3)cnn2-c2ccc(F)cc2F)CC1`: the Potency entry was “inactive”.

As to `CC(=O)c1ccc(NC(=O)CSc2c(C(C)C)cnc3c2c(=O)n(C)c(=O)n3C)cc1`, the Potency entry was “inactive”.

Take `CCOCCCNC(=O)c1c(NC(=O)Cc2coc3ccc(C)cc23)sc2c1CCC2`: the Potency result was “inactive”.

With `O=C(NCc1ccc2c(c1)CCN2C(=O)c1ccccc1)Nc1cc(F)ccc1F`, the Potency entry is “inactive”.

As for `CCC(CC)c1nnc(NC(=O)/C=C/c2ccco2)s1`, the Potency was 2.51 µM (active).

Regarding `CCOc1ccc(CCNC(=O)c2csc3c2CCCCC3)cc1`, the Potency entry was “inactive”.

Regarding `Fc1ccc(CSc2nnc(-c3cc4c(s3)-c3ccccc3CC4)o2)cc1`, the Potency entry is “inactive”.

Regarding `CCc1ccc(N2C(=O)CN(S(=O)(=O)CC)CC2(C)C(=O)NC2CCCCC2)cc1` (stereo not drawn), the Potency result was “inactive”.

Take `CCOc1ccc2nc(N3CCCC(C(=O)Nc4cc(C)ccc4C)C3)sc2c1` (stereo not drawn): the Potency entry is “inactive”.

As for `CCC(CC)c1nnc(NC(=O)C2=COCCO2)s1`, the Potency entry was “inactive”.

In the case of `CCN(CC)c1ccc(NC(=O)CN2C(=O)c3cccnc3Oc3ccc(Cl)cc32)c(C)c1`, the Potency entry is “inactive”.

With `O=C(Nc1ccc(Cl)cc1)c1ccsn1`, the Potency is 11.2 µM (active).

In the case of `Fc1cccc(-n2ncc3c2ncn2nc(-c4ccccc4Cl)nc32)c1`, the Potency entry is “inactive”.

For `N#CC(=C1SC=CS1)c1nc(-c2ccccc2)cs1`, the Potency was 7.08 µM (active).

In the case of `CCOc1ccc(-n2c(SCC(=O)NCc3ccccc3)nc3n[nH]c(C)c3c2=N)cc1`, the Potency result is “inactive”.

As for `CN(C)CCCn1c(-c2ccc(Cl)cc2)csc1=Nc1ccccc1`, the Potency result is “inactive”.

On to `Cc1ccccc1OCC(=O)Nc1c(C(=O)Nc2ccccc2F)oc2ccccc12`, for which the Potency entry is “inactive”.

For `O=c1[nH]nc(SCCS(=O)(=O)c2ccc(F)cc2)n1-c1ccccc1C(F)(F)F`, the Potency is 11.2 µM (active).

As for `CCc1cc2c(cc(C(=O)OC)n2Cc2nc(-c3ccc(C)cc3)oc2C)s1`, the Potency entry is “inactive”.

As for `CC1CCC2(CC1)N=C(c1ccccc1)C(=O)N2CC(=O)Nc1ccc(F)c(Cl)c1` (stereo not drawn), the Potency result is “inactive”.

Regarding `O=C(CN1C(=O)COc2ccccc21)Nc1ccc(F)cc1`, the Potency was 12.6 µM (active).

For the compound `S=c1[nH]nc(/C=C/c2ccccc2)o1`, the Potency result was “inactive”.

Consider `Cc1ccccc1NC(=O)c1cnn(-c2ccccc2)c1NC(=O)c1ccco1`, for which the Potency entry is “inactive”.

Consider `Cc1cccc(NC(=O)Cn2nc(-c3ccc(Cl)cc3)c3ccccc3c2=O)c1`, for which the Potency result was “inactive”.

On to `Cc1nnc(NC(=O)/C=C/c2ccco2)s1`, for which the Potency is 3.55 µM (active).

Consider `Cc1c2cnn(-c3ccccc3)c(=O)c2c(C)n1C(C)C(=O)Nc1ccc(Br)cc1F` (stereo not drawn), for which the Potency entry is “inactive”.

With `NC(=O)COC(=O)/C=C/c1ccc2ccccc2n1`, the Potency is 15.8 µM (active).

As to `CCOc1cc(NC(=O)c2ccccc2C(=O)O)c(OCC)cc1NC(=O)c1ccccc1F`, the Potency entry was “inactive”.

On to `Cc1nc2ccc(S(=O)(=O)NC(C(=O)NCc3ccccc3Cl)C(C)C)cc2s1` (stereo not drawn), for which the Potency result was “inactive”.

On to `COc1cc(NC(=O)c2cc(C3CC3)nc3c2c(C)nn3-c2ccccc2)cc(OC)c1`, for which the Potency entry is “inactive”.

Consider `O=S(=O)(c1ccc(C2CCCCC2)cc1)N1CCN(c2ccc(Cl)c(Cl)c2)CC1`, for which the Potency result was “inactive”.

Consider `O=C(Nc1nnc(C2CC2)s1)c1cc(Cl)sc1Cl`, for which the Potency was 20 µM (active).

Consider `O=S(=O)(c1ccc2nc(NCc3ccccc3Cl)ccc2c1)N1CCCCC1`, for which the Potency result was “inactive”.

`CC(=O)N1CCN(S(=O)(=O)c2c(F)cc(F)c(Cl)c2F)CC1`: the Potency was 11.2 µM (active).

With `Cc1cccc2c(=O)cc(CSc3ccccc3NC(=O)C(C)C)[nH]c12`, the Potency result is “inactive”.

On to `CCCOC(=O)c1c(NC(=O)c2cc3nc(-c4ccc(OC)cc4)cc(C(F)(F)F)n3n2)sc2c1CCCC2`, for which the Potency result was “inactive”.

For the compound `O=C(Nc1cc(-c2nc3ncccc3o2)ccc1Cl)c1ccco1`, the Potency was 6.31 µM (active).

For the compound `Cc1cc(NS(=O)(=O)c2ccc(NC(=O)c3ccccc3C)cc2)nc(C)n1`, the Potency entry was “inactive”.

For the compound `O=C(Nc1cccc(Cl)c1)c1csnn1`, the Potency result was “inactive”.

Take `O=C(Nc1cc(-c2nc3ccccc3o2)ccc1Cl)c1cc([N+](=O)[O-])ccc1N1CCOCC1`: the Potency result was “inactive”.

With `Nc1c(C(=O)c2cccs2)sc2nsc(SCCN3CCCCC3)c12`, the Potency is 10 µM (active).

Take `CCc1ccc2oc(-c3ccc(C)c(NC(=O)/C=C/c4ccco4)c3)nc2c1`: the Potency result was “inactive”.

Consider `CCN(CC)CCNc1ncnc2c1cnn2-c1cc(Cl)ccc1C`, for which the Potency entry is “inactive”.

As to `O=C(Nc1ccc(OC(F)(F)F)cc1)C1CCCN(S(=O)(=O)c2ccc(Br)s2)C1` (stereo not drawn), the Potency entry was “inactive”.

Consider `O=C(Nc1c(-c2ccc(F)cc2)nc2ccccn12)c1cccc(F)c1`, for which the Potency entry was “inactive”.

For the compound `COc1ccc(-n2c(=O)c3ccccc3n(Cc3ccccc3Cl)c2=O)cc1`, the Potency entry is “inactive”.

As for `Cc1cc(NC(=O)c2ccc(-c3ccc(Cl)cc3)o2)cc(-c2nc3ncccc3o2)c1O`, the Potency entry was “inactive”.

For `O=C(OCC#CCSc1nnc(-c2ccncc2)o1)c1sc2ccccc2c1Cl`, the Potency result was “inactive”.

As for `Cc1ccc(NC2=C(Cl)C(=O)OC2OC(=O)c2ccccc2C)cc1` (stereo not drawn), the activation was 0.434% [at 9.22 µM].

Turning to `Cc1cc(C)cc(NC(=O)c2cnc3sc(N4CCCC4)nn3c2=O)c1`, the Potency result is “inactive”.

Take `O=C(Nc1ccc(Cl)cc1)c1csc([C@@H]2O[C@H](CO)[C@H](O)[C@H](O)[C@H]2O)n1`: the Potency entry is “inactive”.

For the compound `O=C(CSc1nc(Nc2ccc(F)c(F)c2)c2ccccc2n1)c1ccc(Cl)cc1`, the Potency entry is “inactive”.

As for `Cc1c(Cl)cccc1NC(=O)c1noc2c1CCCC2`, the Potency result is “inactive”.

For the compound `Cc1ccc(Cc2nc3ccccc3nc2SCC(=O)Nc2cccc(C(F)(F)F)c2)cc1`, the Potency entry was “inactive”.

`CCS(=O)(=O)N1CCN(C(=O)c2cccs2)CC1`: the Potency entry is “inactive”.
